Bioassay records: PubChem BioAssay, Broad Institute
aSyn 5UTR act: Activators working through SNCA 5'UTR binding (MLPCN). 300,000 tested, 7.1% active. activity score, % (tested at 7.5 µM), hits read low. AID 1814. alpha-synuclein 5'UTR reporter, activators screen; in the data active = activity score below about -60%
Numbers stand for hits; . = inactive. The list is a sample of the results.

SMILES | aSyn 5UTR act
COc1ccc(COc2cccc(C=O)c2)cc1 | -68.7
COc1ccccc1-c1cc(C(=O)NC2CCN(C)CC2)c2ccc(Cl)c(C)c2n1 | .
Nc1nc(Nc2ccccc2F)sc1C(=O)c1ccccc1 | -187.7
N#C/C(=C\c1ccccn1)c1nc2ccccc2s1 | -74
N/C(=N\OC(=O)CCC1CCCC1)c1ccccc1 | -126
COc1ccc(NC(=O)Nc2ccc(Br)cn2)cc1OC | -68.8
N#C/C(=C\c1cccs1)C(=O)Nc1nccs1 | -75
O=C/C(=C\Nc1ccccn1)c1nc2ccccc2o1 | -107
CCOc1cccc(C(=O)NC(=S)Nc2ccc(N3CCN(CC)CC3)cc2)c1 | -80.3
COc1ccc2nc(/N=C\N(C)C)sc2c1 | -92
CCOc1ccccc1NC(=O)c1ccc2[nH]c(C)c(C)c2c1 | -91
COc1ccc(OC)c(Cc2nnc(CCC(=O)NC3CCCCCCC3)o2)c1 | -118.2
N/C(=N\OC(=O)Cc1ccc(-c2ccccc2)cc1)c1ccccn1 | -66
O=C(O)CC(C(=O)O)n1nc(-c2ccccc2)cc1-c1ccccc1 (stereo not given) | -77
CC(C)Sc1nnc(Nc2ccccc2)s1 | -178.3
CCCc1ccc(-c2ccc(F)c(N)c2)nc1 | .
C/C(=N\NC(=O)c1nn(C)c(C)c1Br)c1ccc(NC(=O)c2ccccc2F)cc1 | -69
COc1cc2c(C)nc3c(cnn3-c3ccccc3)c2cc1OC | -240
CCC(C(=O)O/N=C(\N)c1cccc(C)c1)c1ccccc1 (stereo not given) | -87.9
Cc1cc2n(n1)SC(Nc1cccc3ccccc13)N2 (stereo not given) | -93.9
Cc1nccc(-c2cc(-c3ccc(Cl)cc3Cl)no2)n1 | -135
CCN=c1scc(-c2ccco2)n1/N=C/c1ccc(O)cc1 | -173
Cc1ccc(C(=O)CCC2CCCC2=O)cc1 (stereo not given) | -100
Cc1cc(OCC(=O)N2CCOCC2)ccc1[N+](=O)[O-] | -76
CN1CCN(C(c2ccc(Cl)cc2)c2cc(Cl)c3cccnc3c2O)CC1 (stereo not given) | .
SMILES | aSyn 5UTR act
Brc1ccc(-c2cn3nc4c(nc3n2)CCCC4)cc1 | .
Nc1c(C(=O)NCC2CCCO2)c2nc3ccccc3nc2n1-c1ccccc1 (stereo not given) | .
O=C(COc1ccccc1[N+](=O)[O-])Nc1ccc(NC(=O)c2cc3ccccc3o2)cc1 | -119
O=c1sc(/C=N/Nc2ccccc2)c(Cl)n1Cc1ccccc1 | -83.9
O=C(Nc1nc2c(s1)CCCC2)c1ccc(Br)s1 | -93.3
O=C(CCl)Oc1ccc2occ(C(=O)c3cccs3)c2c1 | -193.4
COC(=O)c1sccc1NC(=O)c1cc2c(s1)CCCC2 | -133
N#C/C(=C\c1ccco1)Sc1nc2ccccc2s1 | -84
O=C(Nc1ccc(-c2nc3ncccc3o2)cc1)c1ccc(Br)o1 | -102.9
C/C(=N\NC(=O)c1c(Br)c(C)nn1C)c1ccc(NC(=O)c2ccoc2C)cc1 | -106
C/C(=N\Nc1ccc([N+](=O)[O-])cc1)c1cccc(N)c1 | -199
COc1ccccc1-c1cc(C(=O)NCCc2ccccc2)no1 | -114.3
Cc1conc1NC(c1cccs1)c1ccc2cccnc2c1O (stereo not given) | .
COc1ccc(C(=O)c2c[nH]c3ccccc23)cc1 | -196
CC(CC(=O)Nc1ccc2c(c1)OCCO2)c1ccccc1 (stereo not given) | -160.8
O=C(CSc1ncn[nH]1)Nc1ccc2c(c1)OCCO2 | -62
O=C(CSc1nc2ccccc2s1)Nc1ccc2c(c1)oc1ccccc12 | -80
Fc1ccc(/C=N/Nc2ccccn2)cc1 | -119.6
Cc1ccc(COC(=O)c2cc([N+](=O)[O-])ccc2N2CCOCC2)cc1 | .
c1ccc2cc(-c3cc4ccccn4c3)ccc2c1 | -98.1
O=C(Nc1ccccc1)N1CCCC2CCCCC21 (stereo not given) | -125.0
COC(=O)c1ccc2nc(NC(=O)C(C)(C)C)sc2c1 | .
CCN=C1S/C(=C\c2ccc(Sc3ccc(Cl)cc3)o2)C(=O)N1CC | .
CC1(C(=O)Nc2nc3ccccc3s2)CC1(Br)Br (stereo not given) | -117.9
COc1ccc2nc(/N=C/c3c(C)[nH]n(-c4ccc(C)cc4)c3=O)sc2c1 | -73
SMILES | aSyn 5UTR act
C=CCc1ccc(OC(=O)NC2CCCCC2)c(OC)c1 | -106.2
CC1CCC(NC(=O)c2ccc3nc[nH]c3c2)CC1 (stereo not given) | -81.1
O=C(NCCc1ccc(F)cc1)c1cccs1 | -139
O=C(O)c1ccc(COc2ccc3ccccc3c2)o1 | -157
O=C(Nc1ccc(CN2CCOCC2)cc1)c1ccc2ccccc2c1 | -181.7
Clc1ccc(-c2csc(-c3cccnc3)n2)s1 | -70
COc1cc(SC)ccc1C(=O)Nc1ccon1 | -109
O=C(Nc1ccccc1)N1CCC(c2ccccc2)C1 (stereo not given) | -141
CC1CCC2(CC1)Nc1ccccc1C(=O)N2c1ccccc1 (stereo not given) | -105
Cc1ccc(C(=O)Cn2ncsc2=N)cc1 | -163.7
CCc1ccc(NC(=O)N2CCC(c3ccccc3)C2)cc1 (stereo not given) | -172
CN(C)c1ccc(C(=O)c2ccc(O)cc2O)cc1 | -114
O=C1NCCN/C1=C\C(=O)c1ccc(Br)cc1 | -120.1
COc1ccc(NS(=O)(=O)c2cc(C)ccc2NC(=O)c2cc(C)oc2C)cc1 | .
CCc1nnc(NC(=O)C23CC4CC(CC(C4)C2)C3)s1 | -253
N#Cc1c(N)n(C2CCCCC2)c2nc3ccccc3nc12 | .
Cc1ccc(-c2cnn(-c3cccc(C(F)(F)F)c3)c2N)cc1 | -147
Nc1nc2ccccc2n1/N=C/c1ccc(Br)cc1 | -139
O=S1(=O)C=C(N2CCOCC2)c2ccccc21 | -70
CN1CCN(c2ccc(NC(=O)Cc3ccccc3)cc2)CC1 | -68
Cc1ccc(C(=O)CCC2CCCCC2=O)cc1 (stereo not given) | -151
CCCCc1ccc(NC(=O)OC)cc1 | -79
O=c1[nH]c2ccccc2nc1/C=C/c1ccc(O)cc1 | -214
CN1CCC(=NNc2ncnc3sc4c(c23)CCCC4)CC1 | -82.4
CCCNC(=O)COCc1cc(-c2ccc3c(c2)OCO3)on1 | -66
SMILES | aSyn 5UTR act
c1ccc(-c2ccc(SCc3cccnc3)nn2)nc1 | -75
Cc1cc(N/N=C/c2ccccc2)nc(N2CCOCC2)n1 | -83.3
Cc1ccc(C2=N/C(=C\N3CCCCC3)C(=O)O2)cc1 | -105
CCS(=O)(=O)c1nnnn1-c1ccccc1S(C)(=O)=O | -174
O=C(CSc1nncs1)NC(=O)Nc1ccc2c(c1)OCCO2 | -134
Cc1cccc(NCCC(=O)c2ccc(Br)cc2)c1 | -94
CCOC(=O)c1c(NC(=O)CSc2nc3ccccc3o2)sc(C(C)=O)c1C | -63
C/C(=N\NC(=O)c1c(C)nc2ccccn12)c1ccco1 | -139.0
O=c1/c(=C\c2ccc(F)cc2)sc2n1CCCN=2 | -201
CCOC(=O)c1cnc2c(-c3ccc(Cl)cc3)cnn2c1C | -98
NNC(=O)c1cc2sccc2s1 | -80
CN(C)CCCNc1cc(C(C)(C)C)nc2c(-c3ccc(Cl)cc3)cnn12 | .
O=C1/C(=C/c2cccs2)SC(=S)N1CCC(=O)N1CCCCC1CCO (stereo not given) | -109
CCOC(=O)/C(C#N)=C/c1ccc(-c2ccsc2C(=O)OC)o1 | -117
Cc1cccc(C(=O)c2c(N)sc3c2CCC(C)C3)c1 (stereo not given) | -85
COc1ccc(-c2c(-c3cc(OC)c(OC)c(OC)c3)noc2C)cn1 | .
COc1ccc(NC(=O)Nc2ccc(F)cc2)cn1 | -65
CC1CCCC(C)N1CCCNC(=O)c1ccc2nc(N3CCCCC3)sc2c1 (stereo not given) | -237.4
CCCCS/C(N)=N/N=C/c1ccccc1O | -153
COc1ccccc1NC(=O)c1cc2ccc(O)cc2o/c1=N\O | -97
